Measured values: ChEMBL document CHEMBL1961873, “Compounds: GSK PKIS; Assays: Nanosyn kinase panel” (2012)

How the values were obtained:
[1] = biological target: Leukocyte tyrosine kinase receptor (Homo sapiens) (UniProt P29376); details: at 1 µM;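 note: each value is the mean inhibition of LTK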
[2] = biological target: Tyrosine-protein kinase Lyn (Homo sapiens) (UniProt P07948); details: at 0.1 µM
[3] = biological target: Tyrosine-protein kinase Lyn (Homo sapiens) (UniProt P07948); details: at 1 µM
[4] = biological target: Tyrosine-protein kinase Lyn (Homo sapiens) (UniProt P07948); details: at 0.1 µM; remark: listed apart in the source
[5] = biological target: Tyrosine-protein kinase Lyn (Homo sapiens) (UniProt P07948); details: at 1 µM; remark: listed apart in the source
[6] = biological target: T1, Tyrosine-protein kinase Mer (Homo sapiens) (UniProt Q12866); details: at 0.1 µM
T1 sequence (whole entry): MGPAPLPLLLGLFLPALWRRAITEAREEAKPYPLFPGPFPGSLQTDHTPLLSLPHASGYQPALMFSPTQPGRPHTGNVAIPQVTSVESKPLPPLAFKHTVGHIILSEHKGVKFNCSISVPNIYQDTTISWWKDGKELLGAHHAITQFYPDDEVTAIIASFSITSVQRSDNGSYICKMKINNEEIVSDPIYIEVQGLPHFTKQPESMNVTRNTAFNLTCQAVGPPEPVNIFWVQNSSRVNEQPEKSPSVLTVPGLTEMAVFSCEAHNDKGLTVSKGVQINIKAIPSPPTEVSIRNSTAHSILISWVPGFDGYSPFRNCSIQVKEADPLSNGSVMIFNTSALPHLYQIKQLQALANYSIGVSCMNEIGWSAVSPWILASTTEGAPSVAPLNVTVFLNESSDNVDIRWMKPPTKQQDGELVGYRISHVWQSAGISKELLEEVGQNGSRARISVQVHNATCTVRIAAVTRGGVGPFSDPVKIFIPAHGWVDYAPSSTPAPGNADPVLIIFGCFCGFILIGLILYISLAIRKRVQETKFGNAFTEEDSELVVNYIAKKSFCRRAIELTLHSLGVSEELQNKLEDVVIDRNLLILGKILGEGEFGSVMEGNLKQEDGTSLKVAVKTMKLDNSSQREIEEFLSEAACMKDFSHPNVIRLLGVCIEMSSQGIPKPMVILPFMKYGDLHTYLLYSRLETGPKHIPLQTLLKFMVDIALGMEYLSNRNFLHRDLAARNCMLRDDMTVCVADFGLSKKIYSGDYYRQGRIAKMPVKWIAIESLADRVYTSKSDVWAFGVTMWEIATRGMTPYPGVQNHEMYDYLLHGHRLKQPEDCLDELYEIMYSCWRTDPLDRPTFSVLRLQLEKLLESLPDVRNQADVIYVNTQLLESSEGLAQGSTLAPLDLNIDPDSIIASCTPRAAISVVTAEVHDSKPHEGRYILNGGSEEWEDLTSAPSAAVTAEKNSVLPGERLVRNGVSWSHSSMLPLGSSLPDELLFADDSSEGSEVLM

[7] = biological target: T1, Tyrosine-protein kinase Mer (Homo sapiens); details: at 1 µM
[8] = biological target: Hepatocyte growth factor receptor (Homo sapiens) (UniProt P08581); details: at 0.1 µM
[9] = biological target: Hepatocyte growth factor receptor (Homo sapiens) (UniProt P08581); details: at 1 µM
[10] = biological target: T2, Muscle, skeletal receptor tyrosine-protein kinase (Homo sapiens) (UniProt O15146); details: at 0.1 µM;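 note: values are mean inhibition of MuSK from the GSK PKIS kinase screening panel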
T2 sequence (whole entry): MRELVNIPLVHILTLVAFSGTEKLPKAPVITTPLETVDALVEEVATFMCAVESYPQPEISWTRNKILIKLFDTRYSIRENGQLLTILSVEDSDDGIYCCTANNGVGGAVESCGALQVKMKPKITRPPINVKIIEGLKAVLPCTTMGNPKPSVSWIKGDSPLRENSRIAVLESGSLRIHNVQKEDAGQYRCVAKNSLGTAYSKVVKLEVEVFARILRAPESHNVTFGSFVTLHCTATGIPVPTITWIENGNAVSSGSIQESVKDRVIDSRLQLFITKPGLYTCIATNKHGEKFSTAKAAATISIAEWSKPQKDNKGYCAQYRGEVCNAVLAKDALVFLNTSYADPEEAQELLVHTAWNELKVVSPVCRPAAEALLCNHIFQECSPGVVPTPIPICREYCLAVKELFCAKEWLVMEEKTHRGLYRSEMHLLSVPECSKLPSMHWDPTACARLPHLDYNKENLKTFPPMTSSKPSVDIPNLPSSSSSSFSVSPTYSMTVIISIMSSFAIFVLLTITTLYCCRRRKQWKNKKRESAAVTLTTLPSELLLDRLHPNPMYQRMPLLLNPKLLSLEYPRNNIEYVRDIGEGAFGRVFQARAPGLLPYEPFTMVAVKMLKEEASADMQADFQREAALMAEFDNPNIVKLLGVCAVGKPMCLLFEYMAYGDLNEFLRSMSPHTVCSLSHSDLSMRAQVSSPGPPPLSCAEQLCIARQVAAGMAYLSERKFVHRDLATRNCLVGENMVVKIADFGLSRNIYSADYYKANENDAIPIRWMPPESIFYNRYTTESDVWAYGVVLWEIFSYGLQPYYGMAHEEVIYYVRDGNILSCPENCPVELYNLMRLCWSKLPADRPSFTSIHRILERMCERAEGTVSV

Sequence of Hepatocyte growth factor receptor (Homo sapiens) (P08581 whole entry): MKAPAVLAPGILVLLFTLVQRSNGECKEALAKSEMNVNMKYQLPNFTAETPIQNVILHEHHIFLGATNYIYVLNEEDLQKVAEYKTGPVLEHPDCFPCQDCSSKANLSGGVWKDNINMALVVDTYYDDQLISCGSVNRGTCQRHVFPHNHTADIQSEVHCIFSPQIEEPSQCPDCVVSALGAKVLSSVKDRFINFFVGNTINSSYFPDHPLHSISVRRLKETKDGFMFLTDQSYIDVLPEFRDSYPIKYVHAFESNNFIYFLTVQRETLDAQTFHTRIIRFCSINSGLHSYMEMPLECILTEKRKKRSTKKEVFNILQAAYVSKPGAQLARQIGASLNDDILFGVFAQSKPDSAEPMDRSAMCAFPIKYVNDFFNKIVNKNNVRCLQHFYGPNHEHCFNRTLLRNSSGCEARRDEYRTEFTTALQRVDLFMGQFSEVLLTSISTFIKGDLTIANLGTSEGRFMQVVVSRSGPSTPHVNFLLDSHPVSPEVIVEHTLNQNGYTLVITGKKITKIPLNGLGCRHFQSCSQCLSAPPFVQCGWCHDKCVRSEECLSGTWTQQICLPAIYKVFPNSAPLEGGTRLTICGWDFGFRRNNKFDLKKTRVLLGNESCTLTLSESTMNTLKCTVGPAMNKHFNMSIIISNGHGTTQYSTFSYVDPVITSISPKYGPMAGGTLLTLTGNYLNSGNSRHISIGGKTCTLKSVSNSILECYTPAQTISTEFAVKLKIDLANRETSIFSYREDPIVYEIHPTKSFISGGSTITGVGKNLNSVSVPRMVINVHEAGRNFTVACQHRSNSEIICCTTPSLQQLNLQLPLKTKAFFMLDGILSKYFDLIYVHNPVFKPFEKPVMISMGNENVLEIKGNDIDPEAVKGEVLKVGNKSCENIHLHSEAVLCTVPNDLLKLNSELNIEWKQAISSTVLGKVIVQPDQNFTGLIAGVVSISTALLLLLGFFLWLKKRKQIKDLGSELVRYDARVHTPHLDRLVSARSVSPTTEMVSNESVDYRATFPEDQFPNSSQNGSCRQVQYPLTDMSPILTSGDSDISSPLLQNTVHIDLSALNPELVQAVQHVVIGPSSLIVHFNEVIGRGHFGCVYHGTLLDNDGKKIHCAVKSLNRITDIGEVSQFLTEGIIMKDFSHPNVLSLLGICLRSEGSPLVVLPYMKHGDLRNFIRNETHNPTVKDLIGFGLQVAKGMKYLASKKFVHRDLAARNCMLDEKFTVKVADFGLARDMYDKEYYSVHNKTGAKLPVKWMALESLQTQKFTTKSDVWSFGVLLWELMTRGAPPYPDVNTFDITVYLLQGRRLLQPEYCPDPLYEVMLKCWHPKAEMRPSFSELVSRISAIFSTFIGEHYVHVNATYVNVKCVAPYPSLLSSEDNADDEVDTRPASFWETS
Sequence of Leukocyte tyrosine kinase receptor (Homo sapiens) (P29376 whole entry): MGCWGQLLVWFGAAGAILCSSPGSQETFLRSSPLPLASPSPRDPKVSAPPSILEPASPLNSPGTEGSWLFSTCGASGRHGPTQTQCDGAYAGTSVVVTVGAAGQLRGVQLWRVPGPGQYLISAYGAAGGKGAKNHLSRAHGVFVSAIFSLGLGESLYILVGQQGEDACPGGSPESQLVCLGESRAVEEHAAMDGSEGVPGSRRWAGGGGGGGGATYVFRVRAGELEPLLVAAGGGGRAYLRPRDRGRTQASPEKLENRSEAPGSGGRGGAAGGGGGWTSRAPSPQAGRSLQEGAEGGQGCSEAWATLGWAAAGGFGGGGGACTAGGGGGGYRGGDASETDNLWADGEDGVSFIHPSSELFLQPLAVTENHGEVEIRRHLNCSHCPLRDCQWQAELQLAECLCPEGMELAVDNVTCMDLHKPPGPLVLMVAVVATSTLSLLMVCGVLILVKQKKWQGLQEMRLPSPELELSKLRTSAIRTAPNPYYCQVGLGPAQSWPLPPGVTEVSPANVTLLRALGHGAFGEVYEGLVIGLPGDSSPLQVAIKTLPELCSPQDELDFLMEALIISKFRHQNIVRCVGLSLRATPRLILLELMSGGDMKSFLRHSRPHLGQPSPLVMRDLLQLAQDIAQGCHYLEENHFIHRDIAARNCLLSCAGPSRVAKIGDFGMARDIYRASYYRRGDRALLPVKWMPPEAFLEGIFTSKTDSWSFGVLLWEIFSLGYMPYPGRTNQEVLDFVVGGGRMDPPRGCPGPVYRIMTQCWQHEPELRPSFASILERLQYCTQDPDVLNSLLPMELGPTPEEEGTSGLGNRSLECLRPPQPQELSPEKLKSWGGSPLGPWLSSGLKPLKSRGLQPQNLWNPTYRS
Sequence of Tyrosine-protein kinase Lyn (Homo sapiens) (P07948 2-512 limits assumed): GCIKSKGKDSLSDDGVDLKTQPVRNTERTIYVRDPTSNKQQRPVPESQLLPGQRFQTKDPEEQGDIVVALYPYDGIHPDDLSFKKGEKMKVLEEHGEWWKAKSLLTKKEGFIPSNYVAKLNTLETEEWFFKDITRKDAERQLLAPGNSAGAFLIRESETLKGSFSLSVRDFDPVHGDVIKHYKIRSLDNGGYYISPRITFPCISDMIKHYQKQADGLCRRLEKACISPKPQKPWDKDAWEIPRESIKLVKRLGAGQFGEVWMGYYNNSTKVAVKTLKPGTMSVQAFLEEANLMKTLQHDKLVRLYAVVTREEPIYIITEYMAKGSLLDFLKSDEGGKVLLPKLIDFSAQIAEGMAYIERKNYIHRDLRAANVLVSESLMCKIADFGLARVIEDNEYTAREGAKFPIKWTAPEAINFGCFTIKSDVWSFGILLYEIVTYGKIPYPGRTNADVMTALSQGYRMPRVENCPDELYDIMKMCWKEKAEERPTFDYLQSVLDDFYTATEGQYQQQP

SMILES	inhibition [1]	inhibition [2]	inhibition [3]	inhibition [4]	inhibition [5]	inhibition [6]	inhibition [7]	inhibition [8]	inhibition [9]	inhibition [10]
COc1cc(Nc2ncc3c(C)nc(-c4cccc(C(F)(F)F)c4)n3n2)cc(OC)c1OC	4.56%	8.46%	27.6%	5.92%	21.9%	1.71%	4.47%	8.25%	9.19%	3.85%
Cc1ccc(NC(=O)c2ccoc2)cc1-c1ccc(C(=O)NCC2CC2)cc1	3.16%	3.73%	3.68%	3.72%	4.12%	1.1%	1.81%	11.4%	0.85%	0.54%
CN(c1ccc(NC(=O)Nc2c(Cl)cccc2Cl)cc1)c1ccnc(Nc2cccc(CS(C)(=O)=O)c2)n1	1.45%	29.7%	64.8%	27.1%	60.9%	14.6%	29.6%	80.8%	85%	72.8%
C[C@@H](Oc1cc(-n2cnc3ccc(OCC4CCN(C)CC4)cc32)sc1C(N)=O)c1ccccc1Cl	10.3%	5.95%	17.7%	4.21%	13.8%	1.86%	5.73%	2.19%	9.62%	41.5%
COc1cccc(-n2cnc3c(N/N=C/c4ccncc4)ncnc32)c1	0.9%	7.17%	47.2%	6.07%	41.6%	0.12%	4.47%	0.87%	6.87%	2.4%
Cc1nnc(-c2ccc(C)c(-c3ccc(C(=O)NCc4ccc(Cl)cc4)cc3)c2)o1	4.02%	3.85%	8.64%	2.14%	4.87%	2.04%	1.93%	4.09%	6.08%	2.38%
NS(=O)(=O)c1ccc(N/N=C2\C(=O)Nc3ccc(-c4cnco4)cc32)cc1	3.37%	3.33%	11.1%	1.68%	8.81%	1.31%	8.19%	6.22%	2.64%	4.18%
Cc1ccc(C(=O)NC2CCC2)cc1-c1ccc(C(=O)NCC2CC2)cc1	2.04%	3.48%	2.47%	2.55%	1.61%	2.37%	6.88%	3.95%	6.08%	2.41%
CCS(=O)(=O)c1ccc(OC)c(Nc2ncc(-c3cccc(-c4ccccc4F)c3)o2)c1	4.54%	14.8%	62.5%	10.6%	55.8%	0.82%	3%	2.87%	3.52%	2.39%
COc1ccc2ncn(-c3cc(O[C@H](C)c4ccccc4Cl)c(C(N)=O)s3)c2c1	2.89%	3.82%	5.65%	2.15%	2.91%	2.41%	4.42%	4.37%	4.23%	2.62%
CCN(CC)Cc1ccc(Nc2nccc(-c3cnn4ncccc34)n2)cc1	9.98%	3.53%	11.8%	2.02%	9.31%	2.93%	9.85%	7.6%	10.4%	6.42%
FC(F)(F)c1cccc(Nc2nccc(-c3cnn4nc(-c5ccccc5)ccc34)n2)c1	0.52%	0.75%	3.22%	0.52%	2.95%	-0.58%	0.62%	-0.38%	0.28%	1.03%
O=C1Nc2ccccc2/C1=C/Nc1ccc(-n2cncn2)cc1	7.47%	6.77%	21.6%	4.42%	17.3%	1.28%	5.61%	5.14%	13.6%	3.92%
O=C(Nc1n[nH]c2nc(-c3ccco3)ccc12)C1CC1	1.2%	2.83%	4.01%	1.47%	3.2%	2.01%	1.71%	4.66%	5.26%	5.75%
COc1cc2ncn(-c3cc(OCc4cccs4)c(C(N)=O)s3)c2cc1OC	7.14%	4.29%	22.6%	2.41%	19.3%	3.4%	10.7%	8.19%	13.4%	4.86%
Fc1ccc(-c2ncn(CCCN3CCOCC3)c2-c2ccncc2)cc1	-2.09%	-0.59%	-0.14%	-1%	-0.37%	0.24%	-0.01%	3.89%	-1.62%	-0.13%
c1ccc(-c2n[nH]cc2-c2ccnc(-c3ccc(OCCN4CCOCC4)cc3)c2)nc1	-0.95%	1.31%	10.2%	1.54%	7.34%	5.12%	5.39%	7.49%	5.59%	6.97%
NS(=O)(=O)c1ccc(N/N=C2\C(=O)Nc3ccc(C(=O)NCCCn4ccnc4)cc32)cc1	7.11%	6.54%	16.1%	4.32%	12.4%	1.34%	6.35%	2.76%	12%	4.66%
O=C(Nc1n[nH]c2cc(-c3ccccc3)ccc12)C1CC1	9.93%	5.94%	9.06%	2.77%	5.33%	1.8%	5.12%	0.84%	5.86%	-0.17%
